# Reference: the supplement of paper PMC11732987, “Enantioselective OTUD7B fragment discovery through chemoproteomics screening and high-throughput optimisation” (Communications Chemistry, 2025)
# Values without a mark were called inactive.
# Experiments:
# Test in all cases: log2 ratio of Biotin-Ahx-Ub-VS probe labelling (fragment/DMSO); higher = less target engagement (more negative = stronger competition), active = hit call of the paper (q ≤ 0.05, log2 ratio ≤ -1)
# Conditions in all cases: compound concentration: 200 uM; treatment time: 3 h
# OTUD6B = target: T1, OTUD6B (UniProt Q8N6M0)
# T1 sequence (whole entry): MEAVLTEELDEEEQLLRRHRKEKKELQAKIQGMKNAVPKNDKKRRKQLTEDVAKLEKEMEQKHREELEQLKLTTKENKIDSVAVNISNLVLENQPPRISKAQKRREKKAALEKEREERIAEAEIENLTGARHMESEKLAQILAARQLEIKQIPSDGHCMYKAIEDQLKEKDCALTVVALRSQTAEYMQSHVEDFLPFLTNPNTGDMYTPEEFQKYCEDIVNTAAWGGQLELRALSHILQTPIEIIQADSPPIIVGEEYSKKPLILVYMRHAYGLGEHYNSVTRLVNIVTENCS
# Method in brief: (§1)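 Labelling with Biotin-Ahx-Ub-VS (0.5 µM final, 1 h) followed a 3 h triplicate treatment of HEK293T lysate (495 µg per sample, Tris/CHAPS/IGEPAL buffer with protease inhibitors) with fragment at 200 µM or vehicle. Labelled DUBs were NeutrAvidin-enriched, digested with LysC and trypsin, and run by diaPASEF LC-MS/MS. The values, average log2 fragment/vehicle ratios by unpaired t-test, come from global-median-normalised Spectronaut label-free quantities. Proteins with ≥2 unique peptides were used.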
# OTUD7B = target: T2, OTUD7B (UniProt Q6GQQ9)
# T2 sequence (whole entry): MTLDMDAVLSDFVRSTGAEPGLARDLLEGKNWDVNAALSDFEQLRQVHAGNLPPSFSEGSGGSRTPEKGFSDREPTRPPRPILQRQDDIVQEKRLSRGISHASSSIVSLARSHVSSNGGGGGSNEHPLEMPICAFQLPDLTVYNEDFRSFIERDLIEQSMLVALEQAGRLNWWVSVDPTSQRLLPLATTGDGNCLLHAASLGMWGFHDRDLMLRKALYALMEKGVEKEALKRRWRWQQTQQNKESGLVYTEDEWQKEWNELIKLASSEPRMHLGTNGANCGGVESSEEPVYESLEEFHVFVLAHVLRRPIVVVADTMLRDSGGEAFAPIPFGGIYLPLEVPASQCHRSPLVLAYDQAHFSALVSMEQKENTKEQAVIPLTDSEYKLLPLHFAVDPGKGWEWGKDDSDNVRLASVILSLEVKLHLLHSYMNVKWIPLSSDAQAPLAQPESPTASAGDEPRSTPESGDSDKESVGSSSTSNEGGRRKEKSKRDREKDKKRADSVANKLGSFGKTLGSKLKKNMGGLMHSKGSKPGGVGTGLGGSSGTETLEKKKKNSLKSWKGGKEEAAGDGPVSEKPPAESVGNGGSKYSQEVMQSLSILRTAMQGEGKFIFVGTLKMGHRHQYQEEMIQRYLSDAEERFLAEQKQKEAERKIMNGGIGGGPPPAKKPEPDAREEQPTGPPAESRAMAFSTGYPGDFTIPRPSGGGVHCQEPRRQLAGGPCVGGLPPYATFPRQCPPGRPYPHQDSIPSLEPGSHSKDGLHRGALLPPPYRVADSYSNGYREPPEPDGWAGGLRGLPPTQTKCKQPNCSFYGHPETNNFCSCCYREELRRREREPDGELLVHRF
# Method in brief: as §1
# PRPF8 = PRPF8 (UniProt Q6P2Q9)
# Method in brief: as §1
# PSMD7 = target: T3, PSMD7 (UniProt P51665)
# T3 sequence (whole entry): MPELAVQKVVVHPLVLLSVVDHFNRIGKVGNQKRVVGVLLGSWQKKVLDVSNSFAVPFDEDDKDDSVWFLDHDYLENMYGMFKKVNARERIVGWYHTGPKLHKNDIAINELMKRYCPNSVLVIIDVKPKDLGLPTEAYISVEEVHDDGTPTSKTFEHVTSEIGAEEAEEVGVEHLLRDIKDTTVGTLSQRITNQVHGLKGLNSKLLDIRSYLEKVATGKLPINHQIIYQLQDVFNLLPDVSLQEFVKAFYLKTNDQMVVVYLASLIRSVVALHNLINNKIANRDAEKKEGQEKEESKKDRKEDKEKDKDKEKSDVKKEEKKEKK
# Method in brief: as §1
# UCHL1 = UCHL1 (UniProt P09936)
# Method in brief: as §1
# UCHL3 = target: T4, UCHL3 (UniProt P15374)
# T4 sequence (whole entry): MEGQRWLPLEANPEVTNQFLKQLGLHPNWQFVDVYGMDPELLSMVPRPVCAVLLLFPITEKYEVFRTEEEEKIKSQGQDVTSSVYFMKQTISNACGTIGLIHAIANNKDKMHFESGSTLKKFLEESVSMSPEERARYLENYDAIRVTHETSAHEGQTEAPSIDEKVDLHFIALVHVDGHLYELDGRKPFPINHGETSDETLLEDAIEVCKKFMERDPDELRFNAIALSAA
# Method in brief: as §1
# UCHL5 = target: T5, UCHL5 (UniProt Q9Y5K5)
# T5 sequence (whole entry): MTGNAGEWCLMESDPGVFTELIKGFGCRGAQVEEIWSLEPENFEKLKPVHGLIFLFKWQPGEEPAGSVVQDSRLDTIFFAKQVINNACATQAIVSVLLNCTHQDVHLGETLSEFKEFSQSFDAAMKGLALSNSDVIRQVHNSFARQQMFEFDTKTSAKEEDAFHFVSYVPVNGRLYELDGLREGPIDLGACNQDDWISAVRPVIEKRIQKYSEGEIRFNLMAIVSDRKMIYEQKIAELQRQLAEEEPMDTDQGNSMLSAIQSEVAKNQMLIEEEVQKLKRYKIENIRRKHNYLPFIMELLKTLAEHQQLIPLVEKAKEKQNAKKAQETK
# Method in brief: as §1
# USP10 = USP10 (UniProt Q14694)
# Method in brief: as §1
# USP15 = target: T6, USP15 (UniProt Q9Y4E8)
# T6 sequence (whole entry): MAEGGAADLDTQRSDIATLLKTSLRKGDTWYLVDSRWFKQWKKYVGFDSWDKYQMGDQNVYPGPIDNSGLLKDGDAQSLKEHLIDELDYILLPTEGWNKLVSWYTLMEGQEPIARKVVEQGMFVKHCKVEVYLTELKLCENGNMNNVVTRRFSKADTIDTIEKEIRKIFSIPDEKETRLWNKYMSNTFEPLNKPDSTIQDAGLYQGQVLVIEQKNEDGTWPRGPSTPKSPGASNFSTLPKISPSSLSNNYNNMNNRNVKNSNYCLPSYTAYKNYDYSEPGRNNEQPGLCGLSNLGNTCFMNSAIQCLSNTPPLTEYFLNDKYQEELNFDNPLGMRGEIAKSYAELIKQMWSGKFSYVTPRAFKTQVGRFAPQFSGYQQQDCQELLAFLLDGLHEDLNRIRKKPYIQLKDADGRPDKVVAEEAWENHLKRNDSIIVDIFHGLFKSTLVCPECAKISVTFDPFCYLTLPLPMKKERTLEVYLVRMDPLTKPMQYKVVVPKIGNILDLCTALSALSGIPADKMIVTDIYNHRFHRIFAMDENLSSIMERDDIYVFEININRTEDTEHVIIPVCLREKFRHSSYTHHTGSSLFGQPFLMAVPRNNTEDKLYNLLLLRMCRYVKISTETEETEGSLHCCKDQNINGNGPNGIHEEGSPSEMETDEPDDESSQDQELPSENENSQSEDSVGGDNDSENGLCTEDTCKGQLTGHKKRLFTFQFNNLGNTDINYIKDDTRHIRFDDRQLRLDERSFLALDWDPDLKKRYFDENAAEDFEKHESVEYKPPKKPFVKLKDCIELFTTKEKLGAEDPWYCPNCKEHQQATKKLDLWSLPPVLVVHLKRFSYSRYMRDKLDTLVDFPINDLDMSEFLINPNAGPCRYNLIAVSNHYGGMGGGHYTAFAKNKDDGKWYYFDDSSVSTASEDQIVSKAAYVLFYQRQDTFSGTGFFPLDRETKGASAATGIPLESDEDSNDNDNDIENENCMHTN
# Method in brief: as §1
# USP16 = USP16 (UniProt Q9Y5T5)
# Method in brief: as §1
# Sequence of USP10 (Q14694 whole entry): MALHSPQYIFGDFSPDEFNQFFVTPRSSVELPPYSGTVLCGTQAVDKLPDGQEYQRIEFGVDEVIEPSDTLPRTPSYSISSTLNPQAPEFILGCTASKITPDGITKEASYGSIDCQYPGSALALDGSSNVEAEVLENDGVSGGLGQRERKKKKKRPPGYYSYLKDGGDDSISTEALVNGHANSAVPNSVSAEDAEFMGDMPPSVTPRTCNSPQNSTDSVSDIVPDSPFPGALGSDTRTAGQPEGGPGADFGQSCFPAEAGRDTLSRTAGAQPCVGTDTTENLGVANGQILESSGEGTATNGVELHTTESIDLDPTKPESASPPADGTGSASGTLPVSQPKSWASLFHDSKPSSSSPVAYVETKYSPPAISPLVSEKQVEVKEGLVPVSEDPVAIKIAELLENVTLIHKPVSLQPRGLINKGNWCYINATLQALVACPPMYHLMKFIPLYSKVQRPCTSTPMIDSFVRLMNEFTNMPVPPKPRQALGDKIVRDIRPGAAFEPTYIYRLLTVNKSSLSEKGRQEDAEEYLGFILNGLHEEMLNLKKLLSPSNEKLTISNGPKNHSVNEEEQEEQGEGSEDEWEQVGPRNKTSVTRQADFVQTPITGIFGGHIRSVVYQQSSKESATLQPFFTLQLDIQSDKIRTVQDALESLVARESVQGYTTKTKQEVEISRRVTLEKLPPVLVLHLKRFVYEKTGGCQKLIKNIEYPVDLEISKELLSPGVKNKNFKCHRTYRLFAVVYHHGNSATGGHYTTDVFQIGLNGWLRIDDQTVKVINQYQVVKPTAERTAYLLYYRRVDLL
# Sequence of UCHL1 (P09936 whole entry, looked up): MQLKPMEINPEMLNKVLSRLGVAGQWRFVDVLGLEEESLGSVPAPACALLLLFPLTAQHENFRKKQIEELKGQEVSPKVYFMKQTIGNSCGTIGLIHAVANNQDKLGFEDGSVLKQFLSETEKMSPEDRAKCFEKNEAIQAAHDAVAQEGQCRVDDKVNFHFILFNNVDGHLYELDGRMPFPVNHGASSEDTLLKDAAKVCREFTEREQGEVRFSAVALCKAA
# Sequence of USP16 (Q9Y5T5 whole entry, looked up): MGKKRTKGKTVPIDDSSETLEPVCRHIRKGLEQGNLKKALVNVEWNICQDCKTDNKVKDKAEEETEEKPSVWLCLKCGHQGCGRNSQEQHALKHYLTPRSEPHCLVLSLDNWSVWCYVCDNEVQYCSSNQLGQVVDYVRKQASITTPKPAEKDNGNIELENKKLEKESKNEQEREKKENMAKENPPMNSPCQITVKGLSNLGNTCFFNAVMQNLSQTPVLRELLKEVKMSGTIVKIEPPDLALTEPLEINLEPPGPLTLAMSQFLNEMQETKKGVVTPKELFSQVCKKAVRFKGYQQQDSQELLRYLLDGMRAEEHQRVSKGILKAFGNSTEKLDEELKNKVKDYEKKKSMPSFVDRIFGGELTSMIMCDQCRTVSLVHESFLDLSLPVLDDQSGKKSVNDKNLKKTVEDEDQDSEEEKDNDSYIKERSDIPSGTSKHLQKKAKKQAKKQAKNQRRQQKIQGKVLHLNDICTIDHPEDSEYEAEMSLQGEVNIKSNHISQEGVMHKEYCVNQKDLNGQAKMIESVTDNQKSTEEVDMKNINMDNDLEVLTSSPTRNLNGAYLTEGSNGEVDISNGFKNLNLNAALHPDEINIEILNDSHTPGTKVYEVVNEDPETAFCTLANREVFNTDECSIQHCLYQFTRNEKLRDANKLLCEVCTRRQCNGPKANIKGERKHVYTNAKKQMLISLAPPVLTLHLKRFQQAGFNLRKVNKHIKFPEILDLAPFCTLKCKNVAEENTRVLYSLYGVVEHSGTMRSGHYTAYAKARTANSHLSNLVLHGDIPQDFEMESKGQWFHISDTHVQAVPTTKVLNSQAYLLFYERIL
structure (smiles),measurement,setting,value
O=C(CCl)NCc1ccc2c(c1)OCO2,log2 ratio of Biotin-Ahx-Ub-VS probe labelling,OTUD6B,0.00826
same,log2 ratio of Biotin-Ahx-Ub-VS probe labelling,OTUD7B,-0.843
same,log2 ratio of Biotin-Ahx-Ub-VS probe labelling,PRPF8,-0.215
same,log2 ratio of Biotin-Ahx-Ub-VS probe labelling,PSMD7,-0.228
same,log2 ratio of Biotin-Ahx-Ub-VS probe labelling,UCHL1,-1.36 (active)
same,log2 ratio of Biotin-Ahx-Ub-VS probe labelling,UCHL3,-0.0636
same,log2 ratio of Biotin-Ahx-Ub-VS probe labelling,UCHL5,-0.325
same,log2 ratio of Biotin-Ahx-Ub-VS probe labelling,USP10,-0.00649
same,log2 ratio of Biotin-Ahx-Ub-VS probe labelling,USP15,-0.0739
same,log2 ratio of Biotin-Ahx-Ub-VS probe labelling,USP16,0.0675
